Experimental data: the supplement of paper PMC13380429

System: Vero E6 infected with SARS-CoV-2
Assay: inhibition of SARS-CoV-2 cytopathic effect; higher = more antiviral protection, active = above 15
Conditions: 48 h

Measured: inhibition of SARS-CoV-2 cytopathic effect

O=C(O)CCC/C=C\C[C@@H]1[C@@H](/C=C/[C@@H](O)COc2cccc(Cl)c2)[C@H](O)C[C@@H]1O (racemic) [cloprostenol-(+/-)]
inactive: 1 nM -2.05% | 8.33 nM 0.95% | 100 nM 2.48% | 833.33 nM 5.03% | 10000 nM 0.05%

O=C(c1ccc(Cl)cc1)N(Cc1ccccc1)C1CCCCC1
inactive: 1 nM -1.58% | 8.33 nM -1.87% | 100 nM 1.24% | 833.33 nM -0.21% | 10000 nM -2.35%

COCc1c(-c2ccc(NC(=O)Nc3cc(C(F)(F)F)ccc3F)c(F)c2)c2c(N)ncnn2c1CN1CCOCC1
inactive: 1 nM -1.56% | 8.33 nM -1.94% | 100 nM -2.74% | 833.33 nM -0.39% | 10000 nM -0.16%

CCOC(=O)c1c(/C(C#N)=C\N)c2ccc(Cl)c(Cl)c2n1C
inactive: 1 nM -0.1% | 8.33 nM 0.69% | 100 nM 0.36% | 833.33 nM 0.1% | 10000 nM -2.18%

C[C@@H]1C[C@H]2[C@@H]3C[C@H](F)C4=CC(=O)C=C[C@]4(C)[C@@]3(F)[C@@H](O)C[C@]2(C)[C@@]1(O)C(=O)CO [flumethasone]
inactive: 1 nM 0.24% | 8.33 nM -0.72% | 100 nM 1.45% | 833.33 nM 0.62% | 10000 nM 0.56%

N=C(N)N/N=C/c1c(Cl)cccc1Cl [guanaben-acetate]
inactive: 1 nM -2.82% | 8.33 nM -0.46% | 100 nM -3.74% | 833.33 nM -2.55% | 10000 nM -1.82%

CCCN(CCC)S(=O)(=O)c1ccc(C(=O)O)cc1 [probenecid]
inactive: 1 nM -0.75% | 8.33 nM -2.02% | 100 nM -2.27% | 833.33 nM -2.63% | 10000 nM -2.19%

CN1C(=O)C(N2CCCCC2)S/C1=C\C(=O)O (stereo not given) [ozolinone]
inactive: 1 nM -4.09% | 8.33 nM 0.03% | 100 nM 4.18% | 833.33 nM 0.02% | 10000 nM -0.02%

CC(=O)c1ccc2c(c1)N(CCCN1CCN(CCO)CC1)c1ccccc1S2 [acetophenazine]
inactive: 1 nM 1.65% | 8.33 nM 1.77% | 100 nM 2.3% | 833.33 nM 2.47% | 10000 nM 2.15%

COc1ccc(C(=O)Nc2c(Cl)cncc2Cl)cc1OC1CCCC1 [piclamilast]
inactive: 1 nM -1.88% | 8.33 nM -0.22% | 100 nM 0.16% | 833.33 nM -2.24% | 10000 nM -0.91%

O=c1[nH]nc2c3c(cccc13)N=C(CN1Cc3ccccc3C1)N2
inactive: 1 nM 0.7% | 8.33 nM -0.79% | 100 nM 0.78% | 833.33 nM 0.24% | 10000 nM 1.13%

CC(=O)Nc1ccc(NC(=S)NC(=O)c2ccc(C(C)(C)C)cc2)cc1 [tenovin-1]
inactive: 1 nM -0.23% | 8.33 nM 0.85% | 100 nM 1.6% | 833.33 nM -7.1% | 10000 nM -8.92%

COC1=CC(=O)C[C@@H](C)[C@]12Oc1c(Cl)c(OC)cc(OC)c1C2=O [griseofulvin]
inactive: 1 nM 1.17% | 8.33 nM 0.82% | 100 nM 0.95% | 833.33 nM 2.52% | 10000 nM 1.84%

CN1CC[C@@]2(C)c3cc(O)ccc3N(C)[C@@H]12 [eseroline-(-)]
inactive: 1 nM 0.81% | 8.33 nM 0.96% | 100 nM 2.54% | 833.33 nM 3.07% | 10000 nM 6.49%

NCC(=O)O
inactive: 1 nM 1.39% | 8.33 nM -0.35% | 100 nM 1.12% | 833.33 nM -1.32% | 10000 nM 0.49%

CN1CCN(c2cccc3[nH]c(=O)oc23)CC1 [pardoprunox]
inactive: 1 nM 0.73% | 8.33 nM 1.76% | 100 nM 3.14% | 833.33 nM -2.14% | 10000 nM 1.85%

N[C@@H](Cc1c[nH]c2ccccc12)C(=O)O [tryptophan]
inactive: 1 nM -6.32% | 8.33 nM -7.31% | 100 nM -3.29% | 833.33 nM -4.07% | 10000 nM -10.4%

Clc1ccccc1C(c1ccccc1)(c1ccccc1)n1ccnc1 [clotrimazole]
inactive: 1 nM -0.06% | 8.33 nM -0.06% | 100 nM -0.28% | 833.33 nM 0.61% | 10000 nM 2.73%

CCc1nc(-c2cccc(C)c2)c(-c2ccnc(NC(=O)c3ccccc3)c2)s1
inactive: 1 nM 1.89% | 8.33 nM -0.27% | 100 nM -3.38% | 833.33 nM -1.52% | 10000 nM -4.97%
